PubChem BioAssay AID1159580 (chemical genetic matrix, 2015)
Where “and” joins values, the source holds several entries; their conditions need not be identical. Equal entries are not always repeated. About 2,000 (36%) of roughly 5,500 compounds were called active. Inconclusive results (about 18%) are left out. Rule as the data show it: active = normalized growth mostly below about 0.91 (no sharp cut-off); inconclusive = no clear call, values can overlap the other calls; inactive = mostly above about 0.92. The list shows a part of the results.

Experiment: chemical genetic growth profiling, strain panel (AID 1159580);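 also: tested at 20 µM; growth read once vehicle control cultures reached saturation at 30 °C; 1 = growth at the plate median or of vehicle wells; lower values mean less growth of the strain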
Details: S. cerevisiae deletion strains, growth OD

Measured: normalized growth

N#C/C(=C\c1ccc(O)cc1)C(=O)O
inactive: locus YAL013W, strain DEP1, stronger effect = lower value 0.988 | locus YAL021C, strain ccr4, stronger effect = lower value 0.979 | locus YAL026C, strain drs2, stronger effect = lower value 1 | locus YAL030W, strain snc1, stronger effect = lower value 1.01 | locus YBL061C, strain skt5, stronger effect = lower value 1.01 | locus YBR009C, strain hhf1, stronger effect = lower value 1.02 | locus YBR021W, strain FUR4, stronger effect = lower value 1.02 | locus YBR023C, strain chs3, stronger effect = lower value 1 | locus YBR171W, strain sec66, stronger effect = lower value 0.991 | locus YBR229C, strain ROT2, stronger effect = lower value 0.956 | locus YBR231C, strain swc5, stronger effect = lower value 1.01 | locus YBR279W, strain paf1, stronger effect = lower value 1 | locus YCL011C, strain gbp2, stronger effect = lower value 0.987 | locus YCL016C, strain dcc1, stronger effect = lower value 1.01 | locus YCL029C, strain bik1, stronger effect = lower value 0.997 | locus YCL061C, strain MRC1, stronger effect = lower value 0.993 | locus YCL069W, strain vba3, stronger effect = lower value 0.996 | locus YCR088W, strain abp1, stronger effect = lower value 0.987 | locus YDL005C, strain med2, stronger effect = lower value 0.997 | locus YDL035C, strain GPR1, stronger effect = lower value 0.994 | locus YDL040C, strain nat1, stronger effect = lower value 1 | locus YDL074C, strain BRE1, stronger effect = lower value 0.966 | locus YDL101C, strain DUN1, stronger effect = lower value 0.951 | locus YDL134C, strain PPH21, stronger effect = lower value 0.987 | locus YDL185W, strain tfp1, stronger effect = lower value 0.976 | locus YDL192W, strain arf1, stronger effect = lower value 0.993 | locus YDR001C, strain nth1, stronger effect = lower value 0.996 | locus YDR069C, strain doa4, stronger effect = lower value 1 | locus YDR101C, strain arx1, stronger effect = lower value 1.01 | locus YDR137W, strain rgp1, stronger effect = lower value 0.992 | locus YDR150W, strain NUM1, stronger effect = lower value 0.981 | locus YDR159W, strain sac3, stronger effect = lower value 1.01 | locus YDR162C, strain NBP2, stronger effect = lower value 0.937 | locus YDR195W, strain ref2 0.988 | locus YDR297W, strain sur2, stronger effect = lower value 0.997 | locus YDR318W, strain mcm21, stronger effect = lower value 1.04 | locus YDR334W, strain swr1, stronger effect = lower value 0.961 | locus YDR335W, strain msn5, stronger effect = lower value 1 | locus YDR388W, stronger effect = lower value 1.01 | locus YDR392W, strain spt3, stronger effect = lower value 0.972 | locus YDR502C, strain sam2, stronger effect = lower value 0.987 | locus YEL003W, strain gim4, stronger effect = lower value 0.989 | locus YEL037C, strain rad23, stronger effect = lower value 0.986 | locus YEL061C, strain CIN8 (second series), stronger effect = lower value 0.984 | locus YEL061C, strain CIN8, stronger effect = lower value 0.984 | locus YER015W, strain faa2, stronger effect = lower value 1 | locus YER016W, strain bim1, stronger effect = lower value 1.01 | locus YER110C, stronger effect = lower value 0.999 | locus YER111C, strain swi4, stronger effect = lower value 0.999 | locus YER155C, strain BEM2 (second series), stronger effect = lower value 1.01 | locus YER155C, strain BEM2, stronger effect = lower value 0.987 | locus YER167W, strain BCK2, stronger effect = lower value 1.01 | locus YFR010W, strain ubp6, stronger effect = lower value 0.983 | locus YGL078C, strain dbp3, stronger effect = lower value 0.985 | locus YGL086W, strain mad1, stronger effect = lower value 1.02 | locus YGL167C, strain pmr1, stronger effect = lower value 1.01 | locus YGL173C, strain kem1, stronger effect = lower value 1 | locus YGL227W, strain vid30, stronger effect = lower value 0.998 | locus YGL240W, strain doc1, stronger effect = lower value 1.03 | locus YGL248W, strain PDE1, stronger effect = lower value 0.976 | locus YGL253W, strain hxk2, stronger effect = lower value 0.999 | locus YGR078C, strain PAC10, stronger effect = lower value 0.97 | locus YGR135W, strain pre9, stronger effect = lower value 0.988 | locus YGR229C, strain SMI1, stronger effect = lower value 0.996 | locus YGR252W, strain gcn5, stronger effect = lower value 1.09 | locus YHR013C, strain ard1, stronger effect = lower value 1.02 | locus YHR027C, strain rpn1, stronger effect = lower value 0.99 | locus YHR030C, strain SLT2, stronger effect = lower value 0.997 and 1.06 | locus YHR079C, strain IRE1 (second series), stronger effect = lower value 1 | locus YHR079C, strain IRE1, stronger effect = lower value 1.07 | locus YHR094C, strain hxt1, stronger effect = lower value 0.998 | locus YHR129C, strain ARP1, stronger effect = lower value 0.986 | locus YHR142W, strain chs7, stronger effect = lower value 0.954 | locus YHR200W, strain rpn10, stronger effect = lower value 0.996 | locus YIL066C, strain RNR3, stronger effect = lower value 0.981 | locus YIL073C, strain SPO22, stronger effect = lower value 1.1 | locus YIL125W, strain kgd1, stronger effect = lower value 0.997 | locus YIR030C, strain dcg1, stronger effect = lower value 0.988 | locus YJL092W, strain hpr5, stronger effect = lower value 0.979 | locus YJL095W, strain BCK1 (second series), stronger effect = lower value 1 | locus YJL095W, strain BCK1, stronger effect = lower value 0.979 and 1.08 | locus YJL115W, strain asf1, stronger effect = lower value 0.988 | locus YJL129C, strain trk1, stronger effect = lower value 0.98 | locus YJL134W, strain LCB3, stronger effect = lower value 0.983 | locus YJL154C, strain vps35, stronger effect = lower value 0.975 | locus YJL164C, strain tpk1, stronger effect = lower value 1 | locus YJL166W, strain qcr8, stronger effect = lower value 1.01 | locus YJL168C, strain set2, stronger effect = lower value 0.992 | locus YJL187C, strain SWE1 (second series), stronger effect = lower value 0.96 | locus YJL187C, strain SWE1, stronger effect = lower value 1 | locus YJR043C, strain POL32, stronger effect = lower value 1.04 | locus YJR066W, strain TOR1, stronger effect = lower value 0.992
